How the values were obtained:
Experiment in all cases: log2 ratio of Biotin-Ahx-Ub-VS probe labelling (compound/DMSO); higher = less target engagement, active = hit call of the paper (q ≤ 0.05, log2 ratio ≤ -1)
Settings in all cases: treatment time: 3 h
[1] = compound: CCC1N(CCc2sccc12)C(=O)CCl
In short: (§1)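 HEK293T lysate (495 µg per sample, in Tris/CHAPS/IGEPAL buffer with protease inhibitors) was exposed in triplicate to compound at 50 or 200 µM, or to DMSO, for 3 h, then to Biotin-Ahx-Ub-VS (0.5 µM final) for 1 h. The labelled DUBs were enriched on NeutrAvidin, digested with LysC and trypsin, and analysed by diaPASEF LC-MS/MS. Average base-two log ratios of compound over DMSO came from median-normalised label-free quantities by unpaired t-test. Only proteins with at least 2 unique peptides were used.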

[2] = compound: CN1c2ccccc2C(CS1(=O)=O)NC(=O)CCl
In short: as §1

[3] = compound: Cl.ClCC(=O)N1CCc2ncncc2C1
In short: as §1

[4] = compound: Cl.Cn1ncc2C(CCCc12)NC(=O)CCl
In short: as §1

[5] = compound: ClCC(=O)NC1CCOc2ccccc12
In short: as §1

[6] = compound: ClCC(=O)NC1CCCc2ccccc12
In short: (§2)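 These values are averaged ratios of compound to vehicle, tested by unpaired t-test. HEK293T lysate (495 µg per sample) was preincubated in triplicate with compound across a concentration series or vehicle for 3 h and then with Biotin-Ahx-Ub-VS at 0.5 µM final for 1 h. Deubiquitinases carrying the probe were NeutrAvidin-enriched, digested with LysC and trypsin, and measured by diaPASEF LC-MS/MS. Ratios are expressed as log2 from global-median-normalised Spectronaut label-free quantities, and only proteins with two or more unique peptides were included.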

[7] = compound: ClCC(=O)N[C@@H]1CCCc2ccccc12
In short: as §2

[8] = compound: ClCC(=O)N[C@H]1CCCc2ccccc12
In short: as §2

[9] = compound: CCC1N(CCc2cc(OC)c(Cl)cc12)C(=O)CCl
In short: as §1

[10] = compound: CCCC1N(CCc2cc(OC)c(OC)cc12)C(=O)CCl
In short: as §1

Measured: log2 ratio of Biotin-Ahx-Ub-VS probe labelling

ATXN3 (UniProt P54252)
Sequence of UniProt P54252 (P54252 whole entry): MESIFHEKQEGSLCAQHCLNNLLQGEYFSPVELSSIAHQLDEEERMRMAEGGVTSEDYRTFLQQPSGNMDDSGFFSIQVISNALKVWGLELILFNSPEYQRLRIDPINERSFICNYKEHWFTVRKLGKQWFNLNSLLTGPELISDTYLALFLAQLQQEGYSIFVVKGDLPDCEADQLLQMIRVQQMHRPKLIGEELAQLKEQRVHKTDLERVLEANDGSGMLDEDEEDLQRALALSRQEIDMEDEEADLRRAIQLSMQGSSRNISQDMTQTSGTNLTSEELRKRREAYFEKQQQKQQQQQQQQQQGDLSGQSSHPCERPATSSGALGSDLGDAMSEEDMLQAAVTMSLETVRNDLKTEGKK
inactive: [1]; compound concentration: 50uM -0.116 | [1]; compound concentration: 200uM -0.483 | [2]; compound concentration: 50uM -0.0445 | [2]; compound concentration: 200uM -0.365 | [3]; compound concentration: 50uM -0.35 | [4]; compound concentration: 50uM 0.199 | [4]; compound concentration: 200uM -0.212 | [5]; compound concentration: 50uM 0.00952 | [5]; compound concentration: 200uM -0.0594 | [6]; compound concentration: 0.78uM -0.108 | [6]; compound concentration: 1.56uM -0.213 | [6]; compound concentration: 3.13uM -0.478 | [6]; compound concentration: 6.25uM -0.165 | [6]; compound concentration: 12.5uM -0.236 | [6]; compound concentration: 25uM -0.301 | [6]; compound concentration: 50uM -0.18 | [6]; compound concentration: 100uM -0.156 | [6]; compound concentration: 200uM -0.285 | [7]; compound concentration: 0.78uM -0.286 | [7]; compound concentration: 1.56uM -0.107 | [7]; compound concentration: 3.13uM -0.24 | [7]; compound concentration: 6.25uM -0.0908 | [7]; compound concentration: 12.5uM -0.0507 | [7]; compound concentration: 25uM -0.218 | [7]; compound concentration: 50uM -0.0106 | [7]; compound concentration: 100uM -0.151 | [7]; compound concentration: 200uM -0.0598 | [8]; compound concentration: 0.78uM -0.183 | [8]; compound concentration: 1.56uM -0.0688 | [8]; compound concentration: 3.13uM -0.152 | [8]; compound concentration: 6.25uM -0.297 | [8]; compound concentration: 12.5uM -0.125 | [8]; compound concentration: 25uM -0.266 | [8]; compound concentration: 50uM -0.171 | [8]; compound concentration: 100uM -0.0739 | [8]; compound concentration: 200uM -0.312 | [9]; compound concentration: 50uM -0.248 | [10]; compound concentration: 50uM 0.126 | [10]; compound concentration: 200uM -0.435
active: [3]; compound concentration: 200uM -1.37 | [9]; compound concentration: 200uM -1.54

USP47 (UniProt Q96K76)
Sequence of UniProt Q96K76 (Q96K76 whole entry): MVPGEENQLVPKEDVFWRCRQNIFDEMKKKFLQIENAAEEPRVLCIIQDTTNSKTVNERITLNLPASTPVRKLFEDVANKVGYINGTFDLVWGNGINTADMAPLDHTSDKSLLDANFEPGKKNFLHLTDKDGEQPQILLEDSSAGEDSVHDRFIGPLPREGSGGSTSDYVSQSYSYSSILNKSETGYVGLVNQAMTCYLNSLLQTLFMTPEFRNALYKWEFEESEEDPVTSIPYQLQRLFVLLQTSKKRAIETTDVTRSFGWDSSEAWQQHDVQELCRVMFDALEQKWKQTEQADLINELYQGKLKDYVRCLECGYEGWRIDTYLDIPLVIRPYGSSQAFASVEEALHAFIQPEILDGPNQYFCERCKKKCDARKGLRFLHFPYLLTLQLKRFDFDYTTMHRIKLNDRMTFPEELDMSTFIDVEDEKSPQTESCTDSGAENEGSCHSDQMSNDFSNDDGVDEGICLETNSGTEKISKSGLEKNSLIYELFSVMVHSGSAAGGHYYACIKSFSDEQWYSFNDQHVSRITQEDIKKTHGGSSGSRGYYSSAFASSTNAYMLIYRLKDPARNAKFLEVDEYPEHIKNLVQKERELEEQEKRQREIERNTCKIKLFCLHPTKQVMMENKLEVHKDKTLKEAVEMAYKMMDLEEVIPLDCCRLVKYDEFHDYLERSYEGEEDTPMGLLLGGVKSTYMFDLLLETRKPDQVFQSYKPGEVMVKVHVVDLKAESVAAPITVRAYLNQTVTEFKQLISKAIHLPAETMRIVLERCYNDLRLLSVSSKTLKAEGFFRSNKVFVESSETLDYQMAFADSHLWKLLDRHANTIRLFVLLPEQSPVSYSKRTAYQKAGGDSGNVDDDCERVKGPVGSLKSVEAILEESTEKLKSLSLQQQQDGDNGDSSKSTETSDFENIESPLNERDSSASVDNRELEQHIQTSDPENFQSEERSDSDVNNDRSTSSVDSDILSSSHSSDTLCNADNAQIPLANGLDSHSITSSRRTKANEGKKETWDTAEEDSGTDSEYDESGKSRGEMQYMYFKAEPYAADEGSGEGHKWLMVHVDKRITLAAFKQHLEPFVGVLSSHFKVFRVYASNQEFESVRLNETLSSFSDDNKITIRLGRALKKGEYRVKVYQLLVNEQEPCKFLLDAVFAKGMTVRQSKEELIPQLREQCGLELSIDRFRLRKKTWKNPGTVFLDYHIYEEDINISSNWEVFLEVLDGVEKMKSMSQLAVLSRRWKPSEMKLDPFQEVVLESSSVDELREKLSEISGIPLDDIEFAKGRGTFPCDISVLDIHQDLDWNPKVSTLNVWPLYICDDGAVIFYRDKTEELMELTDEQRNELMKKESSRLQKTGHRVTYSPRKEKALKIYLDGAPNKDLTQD
active: [6]; compound concentration: 3.13uM -1.96 | [6]; compound concentration: 6.25uM -1.31 | [6]; compound concentration: 12.5uM -2.62 | [6]; compound concentration: 25uM -2.65 | [6]; compound concentration: 50uM -1.54 | [6]; compound concentration: 100uM -1.65 | [6]; compound concentration: 200uM -1.87 | [7]; compound concentration: 0.78uM -1.55 | [8]; compound concentration: 6.25uM -1.57 | [8]; compound concentration: 100uM -1.22
inactive: [6]; compound concentration: 0.78uM -0.835 | [6]; compound concentration: 1.56uM -0.97 | [7]; compound concentration: 1.56uM -0.399 | [7]; compound concentration: 3.13uM -0.592 | [7]; compound concentration: 6.25uM -0.585 | [7]; compound concentration: 12.5uM -0.654 | [7]; compound concentration: 25uM -0.26 | [7]; compound concentration: 50uM -0.749 | [7]; compound concentration: 100uM -0.609 | [7]; compound concentration: 200uM 0.134 | [8]; compound concentration: 0.78uM -0.545 | [8]; compound concentration: 1.56uM -0.834 | [8]; compound concentration: 3.13uM -0.514 | [8]; compound concentration: 12.5uM -0.725 | [8]; compound concentration: 25uM -0.536 | [8]; compound concentration: 50uM -0.911 | [8]; compound concentration: 200uM -0.929

USP24 (UniProt Q9UPU5)
Sequence of UniProt Q9UPU5 (Q9UPU5 whole entry): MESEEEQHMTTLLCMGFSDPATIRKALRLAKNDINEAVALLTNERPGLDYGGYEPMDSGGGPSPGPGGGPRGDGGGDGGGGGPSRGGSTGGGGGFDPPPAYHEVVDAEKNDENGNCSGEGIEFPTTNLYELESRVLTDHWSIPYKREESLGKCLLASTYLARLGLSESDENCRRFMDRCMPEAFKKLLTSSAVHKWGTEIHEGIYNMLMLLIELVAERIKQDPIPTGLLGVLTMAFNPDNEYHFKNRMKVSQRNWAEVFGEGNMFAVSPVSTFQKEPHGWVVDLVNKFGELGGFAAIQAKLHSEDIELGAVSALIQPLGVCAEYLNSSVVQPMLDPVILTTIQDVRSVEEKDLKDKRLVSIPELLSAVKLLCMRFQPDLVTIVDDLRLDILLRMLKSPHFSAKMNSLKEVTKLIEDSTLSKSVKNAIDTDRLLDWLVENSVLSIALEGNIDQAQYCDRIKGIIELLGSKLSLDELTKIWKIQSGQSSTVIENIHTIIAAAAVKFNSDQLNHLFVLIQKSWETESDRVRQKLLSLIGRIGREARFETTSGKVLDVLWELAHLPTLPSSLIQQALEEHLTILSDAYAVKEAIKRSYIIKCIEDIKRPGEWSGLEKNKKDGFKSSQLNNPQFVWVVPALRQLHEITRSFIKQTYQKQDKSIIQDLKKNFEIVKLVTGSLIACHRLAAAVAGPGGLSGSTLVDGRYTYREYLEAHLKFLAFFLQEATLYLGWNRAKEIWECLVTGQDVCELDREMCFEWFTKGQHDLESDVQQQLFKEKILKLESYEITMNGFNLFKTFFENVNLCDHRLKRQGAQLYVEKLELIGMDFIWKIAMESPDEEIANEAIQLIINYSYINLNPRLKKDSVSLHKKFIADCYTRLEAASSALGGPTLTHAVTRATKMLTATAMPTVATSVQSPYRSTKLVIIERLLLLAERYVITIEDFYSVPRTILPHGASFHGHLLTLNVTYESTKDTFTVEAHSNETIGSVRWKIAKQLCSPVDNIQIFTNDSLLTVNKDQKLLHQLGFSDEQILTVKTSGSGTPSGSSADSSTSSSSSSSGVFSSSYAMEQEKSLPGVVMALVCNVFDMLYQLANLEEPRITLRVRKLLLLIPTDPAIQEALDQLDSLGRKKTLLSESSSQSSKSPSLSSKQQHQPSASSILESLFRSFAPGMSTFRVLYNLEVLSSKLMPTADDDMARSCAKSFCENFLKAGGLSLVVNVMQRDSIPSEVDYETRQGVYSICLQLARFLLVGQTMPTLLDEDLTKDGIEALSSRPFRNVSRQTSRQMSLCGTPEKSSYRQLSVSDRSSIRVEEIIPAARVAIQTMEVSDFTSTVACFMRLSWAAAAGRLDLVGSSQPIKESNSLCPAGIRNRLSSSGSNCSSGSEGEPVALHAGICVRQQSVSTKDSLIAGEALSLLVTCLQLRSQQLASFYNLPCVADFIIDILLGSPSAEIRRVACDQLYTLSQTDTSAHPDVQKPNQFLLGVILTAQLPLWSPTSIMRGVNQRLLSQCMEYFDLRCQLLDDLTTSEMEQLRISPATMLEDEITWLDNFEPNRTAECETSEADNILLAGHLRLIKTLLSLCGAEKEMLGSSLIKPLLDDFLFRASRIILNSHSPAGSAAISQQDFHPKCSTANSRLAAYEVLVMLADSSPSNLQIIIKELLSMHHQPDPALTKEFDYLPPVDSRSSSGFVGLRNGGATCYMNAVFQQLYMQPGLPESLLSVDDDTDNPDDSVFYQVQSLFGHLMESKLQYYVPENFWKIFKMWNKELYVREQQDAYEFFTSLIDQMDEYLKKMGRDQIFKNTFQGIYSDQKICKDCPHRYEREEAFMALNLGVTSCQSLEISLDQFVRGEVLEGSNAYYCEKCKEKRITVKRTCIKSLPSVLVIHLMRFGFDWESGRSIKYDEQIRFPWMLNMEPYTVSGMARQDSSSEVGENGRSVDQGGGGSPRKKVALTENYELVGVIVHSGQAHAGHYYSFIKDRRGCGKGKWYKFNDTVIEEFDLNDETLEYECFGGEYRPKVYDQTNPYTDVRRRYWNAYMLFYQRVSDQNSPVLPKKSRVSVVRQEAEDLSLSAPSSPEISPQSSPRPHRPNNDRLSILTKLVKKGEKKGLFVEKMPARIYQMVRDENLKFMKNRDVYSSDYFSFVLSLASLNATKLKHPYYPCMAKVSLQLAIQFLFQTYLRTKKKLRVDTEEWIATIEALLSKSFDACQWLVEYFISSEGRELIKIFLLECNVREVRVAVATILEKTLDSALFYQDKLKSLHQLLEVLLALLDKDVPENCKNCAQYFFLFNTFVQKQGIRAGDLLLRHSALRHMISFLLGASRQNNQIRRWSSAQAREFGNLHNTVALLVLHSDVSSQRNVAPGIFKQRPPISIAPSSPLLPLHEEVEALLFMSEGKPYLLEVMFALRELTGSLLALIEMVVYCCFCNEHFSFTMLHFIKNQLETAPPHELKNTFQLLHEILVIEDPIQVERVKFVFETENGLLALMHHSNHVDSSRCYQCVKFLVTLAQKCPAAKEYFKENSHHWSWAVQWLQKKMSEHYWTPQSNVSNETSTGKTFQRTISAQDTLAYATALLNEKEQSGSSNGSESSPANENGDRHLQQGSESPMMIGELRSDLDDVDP
active: [1]; compound concentration: 200uM -1.29 | [9]; compound concentration: 200uM -1.37 | [10]; compound concentration: 200uM -1.41
inactive: [1]; compound concentration: 50uM -0.392 | [2]; compound concentration: 50uM -0.121 | [2]; compound concentration: 200uM -0.347 | [3]; compound concentration: 50uM 0.151 | [3]; compound concentration: 200uM -0.708 | [4]; compound concentration: 50uM 0.209 | [4]; compound concentration: 200uM -0.13 | [5]; compound concentration: 50uM 0.141 | [5]; compound concentration: 200uM -0.46 | [6]; compound concentration: 0.78uM -0.028 | [6]; compound concentration: 1.56uM 0.0284 | [6]; compound concentration: 3.13uM -0.0886 | [6]; compound concentration: 6.25uM -0.0483 | [6]; compound concentration: 12.5uM -0.117 | [6]; compound concentration: 25uM -0.177 | [6]; compound concentration: 50uM -0.175 | [6]; compound concentration: 100uM -0.0863 | [6]; compound concentration: 200uM -0.2 | [7]; compound concentration: 0.78uM -0.148 | [7]; compound concentration: 1.56uM -0.0805 | [7]; compound concentration: 3.13uM -0.0521 | [7]; compound concentration: 6.25uM -0.105 | [7]; compound concentration: 12.5uM -0.0644 | [7]; compound concentration: 25uM -0.126 | [7]; compound concentration: 50uM -0.193 | [7]; compound concentration: 100uM -0.134 | [7]; compound concentration: 200uM -0.343 | [8]; compound concentration: 0.78uM -0.009 | [8]; compound concentration: 1.56uM -0.013 | [8]; compound concentration: 3.13uM -0.0452 | [8]; compound concentration: 6.25uM -0.0162 | [8]; compound concentration: 12.5uM -0.088 | [8]; compound concentration: 25uM -0.093 | [8]; compound concentration: 50uM -0.0741 | [8]; compound concentration: 100uM -0.151 | [8]; compound concentration: 200uM -0.346 | [9]; compound concentration: 50uM -0.366 | [10]; compound concentration: 50uM -0.409

OTUD6B (UniProt Q8N6M0)
Sequence of UniProt Q8N6M0 (Q8N6M0 whole entry): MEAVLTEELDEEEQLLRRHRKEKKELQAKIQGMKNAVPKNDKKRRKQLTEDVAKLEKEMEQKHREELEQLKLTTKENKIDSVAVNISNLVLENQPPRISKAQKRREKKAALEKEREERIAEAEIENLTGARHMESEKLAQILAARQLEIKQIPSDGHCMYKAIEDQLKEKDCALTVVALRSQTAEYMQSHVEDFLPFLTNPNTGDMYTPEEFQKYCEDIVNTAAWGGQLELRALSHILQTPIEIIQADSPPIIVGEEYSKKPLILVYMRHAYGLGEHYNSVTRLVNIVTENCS
inactive: [1]; compound concentration: 50uM -0.125 | [1]; compound concentration: 200uM -0.283 | [2]; compound concentration: 50uM -0.286 | [2]; compound concentration: 200uM -0.251 | [3]; compound concentration: 50uM -0.254 | [3]; compound concentration: 200uM -0.722 | [4]; compound concentration: 50uM 0.122 | [4]; compound concentration: 200uM -0.00452 | [5]; compound concentration: 50uM 0.0287 | [5]; compound concentration: 200uM -0.0666 | [6]; compound concentration: 0.78uM -0.127 | [6]; compound concentration: 1.56uM -0.0797 | [6]; compound concentration: 3.13uM -0.201 | [6]; compound concentration: 6.25uM -0.105 | [6]; compound concentration: 12.5uM -0.198 | [6]; compound concentration: 25uM -0.128 | [6]; compound concentration: 50uM -0.0883 | [6]; compound concentration: 100uM -0.038 | [6]; compound concentration: 200uM -0.209 | [7]; compound concentration: 0.78uM -0.264 | [7]; compound concentration: 1.56uM -0.2 | [7]; compound concentration: 3.13uM -0.167 | [7]; compound concentration: 6.25uM -0.186 | [7]; compound concentration: 12.5uM -0.156 | [7]; compound concentration: 25uM -0.268 | [7]; compound concentration: 50uM -0.175 | [7]; compound concentration: 100uM -0.224 | [7]; compound concentration: 200uM -0.168 | [8]; compound concentration: 0.78uM -0.139 | [8]; compound concentration: 1.56uM -0.177 | [8]; compound concentration: 3.13uM -0.0832 | [8]; compound concentration: 6.25uM -0.0276 | [8]; compound concentration: 12.5uM -0.0686 | [8]; compound concentration: 25uM -0.159 | [8]; compound concentration: 50uM 0.0307 | [8]; compound concentration: 100uM -0.0663 | [8]; compound concentration: 200uM -0.229 | [9]; compound concentration: 50uM 0.0279 | [9]; compound concentration: 200uM -0.78 | [10]; compound concentration: 50uM -0.398 | [10]; compound concentration: 200uM -0.676

From the supplement of paper PMC11732987, “Enantioselective OTUD7B fragment discovery through chemoproteomics screening and high-throughput optimisation” (Communications Chemistry, 2025)
